Compound activity from PubChem.
A selection: hits, their analogues and other compounds. The true share with any hit is near 3.8%.
Y pestis TopoI: blocks Yersinia pestis topoisomerase I activity; activity, % at 10 µM; Y. pestis Topo-I cleavage product accumulation, plate reader; AID 504884; actives 0.064% (n = 360,000); in the data active means activity above about 50%, passing the limit was not always enough
PrP UTR inh: suppresses PrP 5' UTR mRNA reporter expression; actives 0.35% (n = 340,000); inhibition, % (concentration not given with the values); cell-based PrP 5' UTR mRNA reporter, plate reader; in the data active means inhibition above about 52%; further: 0 = median of the neutral control wells
PrPC TRFRET: inhibitors of human cell surface prion protein PrPC. inhibition, % at 13.8 µM. actives 0.43% (n = 370,000). TR-FRET read-out. AID 720596; in the data active means inhibition above about 24%; further: 0% = median of the test wells and 100% = reference compound wells
GDH-TPI counter: counter-screen for M. tuberculosis FBA inhibitors: GDH-TPI coupled enzymes | GDH-TPI coupled enzyme counterscreen, NADH absorbance | inhibition, % at 4.8 µM | actives 1.2% (n = 360,000); in the data active means inhibition above about 30%;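 further: 0% = DMSO wells and 100% = wells lacking the enzyme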
Mtb hypoxia inh: reduces hypoxia-regulated biosensor signal in M. tuberculosis | actives 0.1% (n = 300,000) | AID 1159583 | fluorescence inhibition, % (test concentration not listed) | M. tuberculosis hypoxia-regulated fluorescent reporter, fluorescence; in the data active means fluorescence inhibition mostly above about 23%, no sharp cut-off; inactive means mostly below about 17%
FBA Mtb inh: inhibitors of M. tuberculosis fructose-bisphosphate aldolase; P9WQA3; actives 2.3% (n = 360,000); AID 588726; purified M. tuberculosis FBA, fluorescence read-out; inhibition, % at 1 µM; in the data active means inhibition above about 27%;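 further: 0% = vehicle and 100% = reference inhibitor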
Target sequence (P9WQA3 whole entry, looked up): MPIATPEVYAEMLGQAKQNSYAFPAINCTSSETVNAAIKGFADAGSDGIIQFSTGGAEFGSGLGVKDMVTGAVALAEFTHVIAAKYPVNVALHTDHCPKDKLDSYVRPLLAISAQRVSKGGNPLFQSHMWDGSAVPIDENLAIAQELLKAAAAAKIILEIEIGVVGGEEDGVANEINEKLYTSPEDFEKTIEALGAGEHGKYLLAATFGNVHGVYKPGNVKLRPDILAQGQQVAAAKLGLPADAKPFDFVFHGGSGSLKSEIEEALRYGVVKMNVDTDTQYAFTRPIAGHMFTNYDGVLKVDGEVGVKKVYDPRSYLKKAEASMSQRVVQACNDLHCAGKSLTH
Starred values were filed as active, the others as inactive; . = no result shown; + = active, no number.

SMILES	Y pestis TopoI	PrP UTR inh	PrPC TRFRET	GDH-TPI counter	Mtb hypoxia inh	FBA Mtb inh
COc1ccc(C(=O)NN=C(CCC(=O)O)c2ccc(C(C)(C)C)cc2)cc1OC	.	.	.	.	-1	.
CCCC1(c2ccccc2)NC(=O)N(CC(=O)N2CC(=O)Nc3ccccc32)C1=O (stereo not drawn)	6	-3	-9	8	2	5
COC(=O)C[C@]1(C(=O)OC)CN(C#N)N(c2ccc(Cl)cc2)C12c1ccccc1-c1ccccc12	31	-1	75*	10	14	-2
C(=NN1CCOCC1)c1ccsc1	.	.	.	.	11	.
COc1ccc(Br)cc1C=NNc1cccc(C(=O)O)c1	.	.	.	.	-8	.
COc1cc2c(C#N)c(N3CCOCC3)nc(N)c2c(N)n1	6	3	2	8	4	32*
Nc1nonc1C(=O)NN=Cc1cccc([N+](=O)[O-])c1	.	.	.	.	8	.
COc1ccccc1CCC(=O)Nc1ccc2c(c1)c(=O)n(C)n2-c1cccs1	27	.	7	8	.	1
COc1ccc2cc(C=NS(=O)(=O)c3ccc(C)cc3)n(C)c2c1	7	-11	0	35*	12	1
Cc1cccc(S(=O)(=O)c2c(N)n(N=Cc3ccccc3)c3nc4ccccc4nc23)c1	.	.	.	.	-4	.
CC(OC(=O)n1ccnc1)C1O[C@@]2(C)CCCC1O2 (stereo partly drawn)	.	.	.	.	7	.
Cc1nc2ccccn2c1C(=O)N/N=C/c1cc(C)n(-c2ccc(Br)cc2)c1C	15	-7	10	37*	.	0
CCC(C)C(NC(=O)Nc1cccc(Cl)c1)C(=O)O (stereo not drawn)	.	.	.	.	12	.
Cc1ccc(CC2SC(=Nc3ccccn3)NC2=O)cc1 (stereo not drawn)	.	.	.	.	0	.
N#Cc1nc(/C=C/c2ccccc2)oc1NCCCN1CCOCC1	-4	-39	-14	26	-7	+
C/C(=C\C=C\c1ccccc1)C(=O)c1c(C)cc(C)[nH]c1=O	9	-25	2	47*	-14	-2
CCn1cc(C(=O)N2CCN(c3ccc(C(C)=O)cc3)CC2)c2cc(OC)c(OC)cc2c1=O	2	-14	5	36*	3	2
COc1cc(CC(=O)NN=Cc2ccc([N+](=O)[O-])cc2)c([N+](=O)[O-])cc1OC	.	.	.	.	1	.
CCN1C(=O)C2C(c3ccc(C)cc3)N3C(=O)N(c4ccccc4)C(=O)[C@@]3(Cc3ccc(Cl)cc3)C2C1=O (stereo partly drawn)	.	.	.	.	0	.
